About 8,800 targets were measured; listed, in parts, are those with a hit and a random draw of the rest. About 0.5% of all pairs of compound and target were hits.
Assays:
Test in all cases: log2 fold change, soluble protein after heating vs DMSO (PISA); higher = thermal stabilisation; K562 lysate, 10 uM; active = over 0.2 and 3.5 SD of the protein, either way, in both replicates (recomputed)
[1] = compound: C1=CC=C(C=C1)[C@H](COC2=CC3=C(C=C2)NC(=O)N3)NC(=O)C4=CC=CN(C4=O)CC5=CC(=C(C=C5)F)F
Procedure, shortened: (§1)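 To prepare the extract, K562 pellets were dounce-homogenised in PBS pH 7.4 with 1 mM MgCl2, giving crude material at 1 mg/mL protein. This was treated with 10 μM compound for 30 min, then heated in aliquots for 3 min over 48°C-58°C before pooling and addition of NP-40 to 0.5% at 4°C. Centrifugation at 21,000xg for 90 min left soluble protein in the supernatant, which TMTpro 16plex LC-MS/MS quantified with equalised channel sums. Results are log-two fold changes in thermal stability compared with solvent controls, from duplicates.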

[2] = compound: CC1=C(SC2=C1C(=N[C@H](C3=NN=C(N32)C)CC(=O)N)C4=CC=C(C=C4)Cl)C
Procedure, shortened: as §1

[3] = compound: Cc1sc2c(c1C)C(c1ccc(Cl)cc1)=N[C@@H](CC(=O)OC(C)(C)C)c1nnc(C)n1-2
Procedure, shortened: as §1

[4] = compound: CC1=C2C(=CC=C1)N=C(N(C2=O)C3=CC=CC=C3C)CN4C=NC5=C(N=CN=C54)N
Procedure, shortened: as §1

[5] = compound: c1ccc([C@@H]2C[C@H]2NC2CCNCC2)cc1
Procedure, shortened: as §1

Measured: log2 fold change

FOXL2 (UniProt P58012)
UniProt P58012, sequence (P58012 whole entry, looked up): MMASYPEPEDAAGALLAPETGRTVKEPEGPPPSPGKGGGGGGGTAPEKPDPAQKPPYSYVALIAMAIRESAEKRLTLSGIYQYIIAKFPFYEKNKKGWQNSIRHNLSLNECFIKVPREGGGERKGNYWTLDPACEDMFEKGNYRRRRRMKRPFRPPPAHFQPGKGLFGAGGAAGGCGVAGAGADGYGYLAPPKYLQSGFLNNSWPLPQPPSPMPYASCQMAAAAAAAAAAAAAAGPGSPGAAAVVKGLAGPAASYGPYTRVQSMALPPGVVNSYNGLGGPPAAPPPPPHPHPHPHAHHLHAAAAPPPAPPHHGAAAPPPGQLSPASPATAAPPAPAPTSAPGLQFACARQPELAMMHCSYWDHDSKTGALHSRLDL
inactive: [1] 0.135 | [2] 0.129 | [3] 0.166

GAA (UniProt P10253)
inactive: [1] -0.001 | [2] -0.077 | [4] -0.157 | [5] -0.024

FTSJ1 isoform 2 (UniProt Q9UET6)
inactive: [4] -0.089 | [5] -0.234

GC isoform 3 (UniProt P02774)
inactive: [4] 0.007 | [3] -0.138 | [5] 0.107

FAT1 (UniProt Q14517)
inactive: [5] -0.092

FPGT (UniProt O14772)
UniProt O14772, sequence (O14772 whole entry, looked up): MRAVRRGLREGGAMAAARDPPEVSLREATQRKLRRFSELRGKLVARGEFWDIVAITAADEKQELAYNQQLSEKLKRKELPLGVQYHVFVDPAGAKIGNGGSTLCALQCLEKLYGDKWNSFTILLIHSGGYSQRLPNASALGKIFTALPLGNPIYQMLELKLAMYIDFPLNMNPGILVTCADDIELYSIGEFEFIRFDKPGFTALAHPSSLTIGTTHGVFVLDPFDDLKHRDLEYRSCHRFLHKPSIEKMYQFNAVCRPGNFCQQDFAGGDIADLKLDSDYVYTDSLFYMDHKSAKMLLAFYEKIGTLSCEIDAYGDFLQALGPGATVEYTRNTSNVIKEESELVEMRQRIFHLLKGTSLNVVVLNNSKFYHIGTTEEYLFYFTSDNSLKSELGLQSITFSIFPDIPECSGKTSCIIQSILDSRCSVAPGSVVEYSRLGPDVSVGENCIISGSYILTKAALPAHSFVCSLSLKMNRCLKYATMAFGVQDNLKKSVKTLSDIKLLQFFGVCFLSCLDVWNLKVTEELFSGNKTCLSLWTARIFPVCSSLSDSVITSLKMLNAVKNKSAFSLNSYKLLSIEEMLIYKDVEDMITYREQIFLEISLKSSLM
inactive: [1] 0.007 | [2] -0.003 | [4] 0.07 | [3] -0.006 | [5] 0.104

EHHADH (UniProt Q08426)
UniProt Q08426, sequence (Q08426 whole entry, looked up): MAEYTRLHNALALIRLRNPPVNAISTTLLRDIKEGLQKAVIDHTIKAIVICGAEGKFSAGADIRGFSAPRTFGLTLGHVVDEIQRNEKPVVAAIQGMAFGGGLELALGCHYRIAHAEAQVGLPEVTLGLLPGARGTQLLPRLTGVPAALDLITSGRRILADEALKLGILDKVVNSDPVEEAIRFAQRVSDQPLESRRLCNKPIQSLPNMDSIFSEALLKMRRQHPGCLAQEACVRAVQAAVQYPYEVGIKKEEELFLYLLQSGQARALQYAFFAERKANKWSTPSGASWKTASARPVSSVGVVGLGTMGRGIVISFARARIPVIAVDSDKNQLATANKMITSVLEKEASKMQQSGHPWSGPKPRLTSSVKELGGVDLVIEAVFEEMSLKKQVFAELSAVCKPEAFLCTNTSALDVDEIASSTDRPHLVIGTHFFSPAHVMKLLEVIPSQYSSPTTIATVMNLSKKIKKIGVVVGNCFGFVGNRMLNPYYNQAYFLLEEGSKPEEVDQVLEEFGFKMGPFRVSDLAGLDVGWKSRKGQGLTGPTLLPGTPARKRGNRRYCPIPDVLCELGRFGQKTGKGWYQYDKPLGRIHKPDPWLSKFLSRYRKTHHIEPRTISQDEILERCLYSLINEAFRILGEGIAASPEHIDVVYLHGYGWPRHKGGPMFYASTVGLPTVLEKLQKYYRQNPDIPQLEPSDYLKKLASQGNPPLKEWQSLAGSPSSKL
inactive: [1] 0.035 | [2] -0.143 | [3] -0.086 | [5] 0.031

DST isoform 3 (UniProt Q03001)
inactive: [1] -0.039 | [2] -0.033 | [5] 0.586

GDE1 (UniProt Q9NZC3)
UniProt Q9NZC3, sequence (Q9NZC3 whole entry, looked up): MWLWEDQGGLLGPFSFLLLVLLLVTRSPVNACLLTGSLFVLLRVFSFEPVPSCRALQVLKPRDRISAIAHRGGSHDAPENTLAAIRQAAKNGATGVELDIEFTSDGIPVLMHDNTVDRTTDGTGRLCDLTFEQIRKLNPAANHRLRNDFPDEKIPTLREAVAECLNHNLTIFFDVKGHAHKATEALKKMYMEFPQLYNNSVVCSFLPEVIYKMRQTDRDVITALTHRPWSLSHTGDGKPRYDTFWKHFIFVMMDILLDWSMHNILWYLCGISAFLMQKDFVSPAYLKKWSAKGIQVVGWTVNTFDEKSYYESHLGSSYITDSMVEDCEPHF
inactive: [1] -0.085 | [2] -0.076 | [3] -0.067 | [5] 0.394

DYRK1A isoform 2 (UniProt Q13627)
inactive: [1] -0.001 | [2] -0.028 | [5] -0.339

GBA2 (UniProt Q9HCG7)
inactive: [1] 0.046 | [2] 0.062 | [3] -0.094 | [5] -0.057

GCLM (UniProt P48507)
inactive: [1] 0.01 | [2] -0.041 | [4] 0.02 | [3] 0.008 | [5] 0.006

GART (UniProt C9JZG2)
inactive: [1] -0.131 | [2] 0.086 | [5] -0.366

EIF3I (UniProt Q5TFK1)
inactive: [5] 0.059

ELAVL4 (UniProt P26378)
UniProt P26378, sequence (P26378 whole entry, looked up): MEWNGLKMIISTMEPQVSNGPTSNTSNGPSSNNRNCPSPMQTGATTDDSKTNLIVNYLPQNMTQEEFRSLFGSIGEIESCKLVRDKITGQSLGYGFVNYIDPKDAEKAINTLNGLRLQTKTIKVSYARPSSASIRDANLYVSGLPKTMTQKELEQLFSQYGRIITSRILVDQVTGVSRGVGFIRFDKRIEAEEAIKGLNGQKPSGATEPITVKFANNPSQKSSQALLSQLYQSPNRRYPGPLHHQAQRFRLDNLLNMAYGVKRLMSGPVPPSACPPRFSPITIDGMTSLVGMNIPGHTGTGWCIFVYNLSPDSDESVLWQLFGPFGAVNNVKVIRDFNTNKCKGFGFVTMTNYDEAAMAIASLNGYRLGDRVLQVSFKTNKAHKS
inactive: [4] 0.018 | [3] -0.079 | [5] 0.095

ELF2 (UniProt Q15723)
UniProt Q15723, sequence (Q15723 whole entry, looked up): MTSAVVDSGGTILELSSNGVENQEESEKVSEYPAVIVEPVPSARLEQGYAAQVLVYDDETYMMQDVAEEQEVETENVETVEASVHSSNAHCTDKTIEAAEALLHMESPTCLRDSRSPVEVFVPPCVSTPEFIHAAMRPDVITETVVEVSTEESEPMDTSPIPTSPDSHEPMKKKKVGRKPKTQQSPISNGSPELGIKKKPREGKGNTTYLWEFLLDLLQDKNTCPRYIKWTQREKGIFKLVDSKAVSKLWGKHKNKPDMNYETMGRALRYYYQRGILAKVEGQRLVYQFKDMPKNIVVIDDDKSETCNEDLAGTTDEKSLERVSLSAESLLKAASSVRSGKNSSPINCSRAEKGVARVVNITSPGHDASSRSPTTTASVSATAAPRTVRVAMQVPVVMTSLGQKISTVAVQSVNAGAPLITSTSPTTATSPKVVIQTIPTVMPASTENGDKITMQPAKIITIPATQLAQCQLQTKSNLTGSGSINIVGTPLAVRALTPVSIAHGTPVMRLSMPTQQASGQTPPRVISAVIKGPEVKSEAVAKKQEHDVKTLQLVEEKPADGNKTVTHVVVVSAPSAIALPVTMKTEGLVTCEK
inactive: [1] -0.162 | [2] -0.074 | [4] 0.044 | [3] -0.005 | [5] 0.013

EPS8L2 (UniProt Q9H6S3)
UniProt Q9H6S3, sequence (Q9H6S3 whole entry, looked up): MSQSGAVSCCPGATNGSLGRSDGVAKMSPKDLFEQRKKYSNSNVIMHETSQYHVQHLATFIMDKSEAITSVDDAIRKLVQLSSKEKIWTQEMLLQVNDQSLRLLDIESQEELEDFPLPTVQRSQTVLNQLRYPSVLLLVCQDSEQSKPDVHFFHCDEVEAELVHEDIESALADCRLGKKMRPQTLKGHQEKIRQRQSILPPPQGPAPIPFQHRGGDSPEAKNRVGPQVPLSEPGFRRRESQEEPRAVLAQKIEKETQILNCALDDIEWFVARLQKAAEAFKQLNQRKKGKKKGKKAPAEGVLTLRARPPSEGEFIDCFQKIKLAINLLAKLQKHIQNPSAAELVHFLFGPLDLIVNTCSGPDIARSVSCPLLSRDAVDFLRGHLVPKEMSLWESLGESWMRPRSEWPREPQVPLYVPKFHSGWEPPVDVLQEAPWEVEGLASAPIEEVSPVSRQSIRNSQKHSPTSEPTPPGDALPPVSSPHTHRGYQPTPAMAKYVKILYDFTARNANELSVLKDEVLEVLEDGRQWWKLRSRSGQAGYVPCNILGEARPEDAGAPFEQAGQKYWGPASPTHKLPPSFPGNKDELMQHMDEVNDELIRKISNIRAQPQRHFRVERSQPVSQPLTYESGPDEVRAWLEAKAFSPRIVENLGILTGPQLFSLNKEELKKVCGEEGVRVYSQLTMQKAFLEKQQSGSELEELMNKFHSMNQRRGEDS
inactive: [1] 0.124 | [2] -0.09 | [3] 0.008 | [5] 0.037

GCA (UniProt P28676)
inactive: [5] -0.095

FOXJ2 (UniProt Q9P0K8)
inactive: [1] 0.022 | [2] 0.06 | [3] 0.015 | [5] 0.039

FMNL2 isoform 3 (UniProt Q96PY5)
inactive: [3] 0.089

ERG28 (UniProt Q9UKR5)
inactive: [1] 0.001 | [2] -0.053 | [3] -0.08 | [5] 0.277

DYRK1A (UniProt Q13627)
inactive: [1] -0.019 | [2] 0.003 | [4] -0.014 | [3] 0.019 | [5] 0.031

FAM111A (UniProt Q96PZ2)
inactive: [4] -0.008 | [3] -0.097

EVI5L isoform 2 (UniProt Q96CN4)
inactive: [5] 0.036

EEF1AKNMT (UniProt Q8N6R0)
UniProt Q8N6R0, sequence (Q8N6R0 whole entry, looked up): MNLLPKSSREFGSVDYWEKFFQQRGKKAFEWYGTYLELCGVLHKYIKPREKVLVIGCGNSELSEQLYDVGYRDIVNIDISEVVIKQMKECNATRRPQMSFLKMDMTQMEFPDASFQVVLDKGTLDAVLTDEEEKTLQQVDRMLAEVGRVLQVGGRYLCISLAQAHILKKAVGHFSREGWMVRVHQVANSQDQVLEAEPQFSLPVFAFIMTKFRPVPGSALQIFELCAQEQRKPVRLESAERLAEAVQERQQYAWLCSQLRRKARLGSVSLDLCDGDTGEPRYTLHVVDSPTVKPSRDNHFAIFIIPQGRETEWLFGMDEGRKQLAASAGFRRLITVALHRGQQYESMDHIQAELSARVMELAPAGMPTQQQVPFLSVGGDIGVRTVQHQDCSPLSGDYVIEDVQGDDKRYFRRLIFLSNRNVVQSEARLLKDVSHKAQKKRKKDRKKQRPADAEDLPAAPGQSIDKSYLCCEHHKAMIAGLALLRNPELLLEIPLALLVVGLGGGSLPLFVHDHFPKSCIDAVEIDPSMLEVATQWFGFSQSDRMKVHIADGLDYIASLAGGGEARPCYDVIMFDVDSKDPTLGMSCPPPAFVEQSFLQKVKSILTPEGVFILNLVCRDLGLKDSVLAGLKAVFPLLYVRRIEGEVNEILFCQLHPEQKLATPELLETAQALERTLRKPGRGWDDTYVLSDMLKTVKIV
inactive: [1] -0.012 | [2] -0.073 | [4] 0.013 | [3] 0.018 | [5] 0.042

EPN2 (UniProt I3L356)
inactive: [1] 0.12 | [2] -0.062 | [5] -0.235

EID1 (UniProt Q9Y6B2)
inactive: [3] 0.024 | [5] -0.022

FNDC3A (UniProt Q9Y2H6)
inactive: [5] -0.136

FUBP3 (UniProt Q96I24)
UniProt Q96I24, sequence (Q96I24 whole entry, looked up): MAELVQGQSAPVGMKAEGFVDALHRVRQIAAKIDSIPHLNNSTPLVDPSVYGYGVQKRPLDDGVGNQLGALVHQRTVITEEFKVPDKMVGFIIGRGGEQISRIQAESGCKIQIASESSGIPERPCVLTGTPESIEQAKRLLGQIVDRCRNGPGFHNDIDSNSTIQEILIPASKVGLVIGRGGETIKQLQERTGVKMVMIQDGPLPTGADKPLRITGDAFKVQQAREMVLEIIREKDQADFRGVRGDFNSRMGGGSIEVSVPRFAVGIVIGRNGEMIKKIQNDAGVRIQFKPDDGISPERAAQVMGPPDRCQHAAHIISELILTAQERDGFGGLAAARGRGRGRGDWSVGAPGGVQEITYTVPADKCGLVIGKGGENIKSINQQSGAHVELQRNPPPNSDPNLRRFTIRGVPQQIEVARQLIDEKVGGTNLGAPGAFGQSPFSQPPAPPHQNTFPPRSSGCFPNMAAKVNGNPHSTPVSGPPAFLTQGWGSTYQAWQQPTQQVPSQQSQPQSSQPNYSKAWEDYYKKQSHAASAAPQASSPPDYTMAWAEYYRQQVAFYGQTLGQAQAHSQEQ
inactive: [1] -0.052 | [2] 0.019 | [4] -0.007 | [3] -0.01 | [5] 0.011

EPB41 isoform 4 (UniProt P11171)
inactive: [5] 0.106

EIF2AK3 (UniProt Q9NZJ5)
inactive: [3] 0.025 | [5] 0.041

ESRRB isoform 1 (UniProt O95718)
inactive: [1] -0.147 | [2] 0.109 | [5] 0.321

FBXO45 (UniProt P0C2W1)
inactive: [1] -0.079 | [2] -0.177 | [4] -0.004 | [5] 0.053

FAT2 (UniProt Q9NYQ8)
inactive: [1] -0.009 | [2] 0.092 | [4] 0.104 | [5] -0.161
